Assay outcomes as filed in PubChem BioAssay.
Sampled rows, rich in hits. Any-hit rate of the full collection: about 0.9%.
BLM inh: qHTS Assay for Inhibitors of Bloom's syndrome helicase (BLM); RecQ-like DNA helicase BLM (Homo sapiens), P54132; recombinant BLM DNA unwinding, fluorescence dequenching; Potency, µM (titrated, usually from 56.1 µM), for the others: at the highest dose activity change, negative = inhibition, hits mostly inhibitors; 350,000 tested, 0.2% active;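 note: plate controls were vehicle for no effect and no enzyme for full effect; nearly all actives have a fitted effect of over 35% in size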
TR SRC2 fluor cs: Total Fluorescence Counterscreen for Inhibitors of the Interaction of Thyroid Hormone Receptor and Steroid Receptor Coregulator 2 | TRb/SRC2 Texas Red total fluorescence interference | Potency, µM (top dose mostly 106 µM), without a hit: at the top dose fluorescence change, negative = quenching | 280,000 tested, 0.29% active; active = well fitted curve in either direction with a large enough effect; inconclusive = small, poorly fitted or top-dose-only effect
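Flags fluorescent or light-absorbing compounds by total fluorescence, S + 2P, at 555 nm excitation and 632 nm emission. Mixture: 20 nM Texas Red SRC2 peptide, 0.6 uM human TRb LBD, 1 uM T3, 5% DMSO; compound exposure 5 h at ambient temperature.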
RGS12 GoLoco inh: qHTS Assay for Inhibitors of RGS12 GoLoco Motif Activity (Red Fluorophore); Gai1:RGS12 GoLoco peptide FP, rhodamine, 10 min; Potency, µM (top dose mostly 61.6 µM), without a hit: at the highest dose activity, negative = inhibition, usual class: inhibitors; 230,000 tested, 0.44% active; active = well fitted inhibition curve with a large enough effect, not every such curve was filed as active; inactive = no such curve, though single readings can be large or run the other way; note: nearly all actives have a fitted effect of over 30% in size
Target sequence (P63096 whole entry, looked up): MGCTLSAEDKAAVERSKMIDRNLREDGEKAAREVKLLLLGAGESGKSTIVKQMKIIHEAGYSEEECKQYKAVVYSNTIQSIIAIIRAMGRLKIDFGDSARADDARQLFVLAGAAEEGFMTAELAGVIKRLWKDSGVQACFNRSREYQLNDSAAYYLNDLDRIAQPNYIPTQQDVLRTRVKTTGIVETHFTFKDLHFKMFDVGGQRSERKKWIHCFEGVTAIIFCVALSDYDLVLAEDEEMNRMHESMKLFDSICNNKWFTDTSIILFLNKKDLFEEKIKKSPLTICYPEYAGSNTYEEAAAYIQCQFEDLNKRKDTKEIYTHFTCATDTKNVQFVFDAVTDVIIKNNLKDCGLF
APE1 inh: qHTS Assay for Inhibitors of the Human Apurinic/apyrimidinic Endonuclease 1 (APE1). 350,000 tested, 0.35% active. Potency, µM (doses to about 65.8 µM), for inactives: at the highest dose activity change, negative = inhibition, actives largely listed as inhibitors. recombinant APE1, TAMRA/BHQ-2 abasic DNA cleavage fluorescence. AID 2517, 2012;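 note: plate controls were vehicle for no effect and reference inhibitor for full effect; nearly all actives have a fitted effect of over 55% in size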
Target sequence (P27695 whole entry, looked up): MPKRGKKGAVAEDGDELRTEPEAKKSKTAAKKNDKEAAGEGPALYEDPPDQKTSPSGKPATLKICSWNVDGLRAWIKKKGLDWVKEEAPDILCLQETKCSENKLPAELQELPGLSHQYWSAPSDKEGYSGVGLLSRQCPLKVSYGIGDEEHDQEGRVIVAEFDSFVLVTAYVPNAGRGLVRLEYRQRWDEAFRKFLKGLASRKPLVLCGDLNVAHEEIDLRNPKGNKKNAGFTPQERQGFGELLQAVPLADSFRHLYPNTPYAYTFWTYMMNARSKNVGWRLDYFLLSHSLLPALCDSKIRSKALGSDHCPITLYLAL
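Incision of a quenched TAMRA/BHQ-2 THF abasic-site duplex (50 nM) by 0.75 nM APE1, after 15 min compound preincubation, measured as fluorescence increase over three 60 s reads. Values normalized to buffer, DMSO and NSC13755 control wells.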
RECQ1 helicase: qHTS Assay for Inhibitors of RecQ-Like Dna Helicase 1 (RECQ1) | ATP-dependent DNA helicase Q1 (Homo sapiens), P46063 | RECQ1 DNA unwinding, red fluorescence kinetic read | Potency, µM (doses to about 57.3 µM), for the others: top-dose activity, negative = inhibition, hits mostly inhibitors | 240,000 tested, 0.54% active | AID 2549, 2010;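 note: plate controls were vehicle for no effect and no enzyme for full effect; nearly all actives have a fitted effect of over 30% in size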
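50 nM RECQ1T1 preincubated 15 min with compound in Tris pH 8.0 buffer with MgCl2, DTT, Tween-20 and 2.5 ug/ml poly(dI-dC); started with 200 nM TAMRA/BHQ-2 forked duplex and 2 mM ATP. Unwinding read as fluorescence (525/598 nm), two reads 2 h apart.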
TRb-SRC2 inh: qHTS for Inhibitors of the Interaction of Thyroid Hormone Receptor and Steroid Receptor Coregulator 2 | 280,000 tested, 0.065% active | TRbeta-SRC2 peptide binding, fluorescence polarization; receptor liganded with 1 µM T3 | Potency, µM (series often up to 106 µM), for inactives: top-dose activity change, negative = inhibition, actives largely listed as inhibitors;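 note: plate controls were bound peptide for no effect and peptide without receptor for full effect; nearly all actives have a fitted effect of over 50% in size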
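Human TRb LBD (0.6 uM) plus Texas Red-labeled SRC2 peptide (20 nM), 1uM T3, 5% DMSO, 5 hr at ambient temperature. Decreased polarization (555/632 nm) flags inhibition; data normalized to free and bound peptide controls.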
Active calls of the source: *; i = inactive; ? = inconclusive; . = no result given; ! = not confirmed by another sample; [ ] = another dose, or the depositor's remark. Unless noted, calls come from the whole dose curve; as a rule, active = well fitted curve in the direction sought with a large enough effect; inconclusive = small, poorly fitted or top-dose-only effect, or another doubt; inactive = no such curve, though single readings can be large; an effect the other way counts as inactive or inconclusive. Unless noted, % is set by controls: 0 for no effect and ±100 for the full control effect; potency is the fitted concentration of half-maximal effect.

SMILES	BLM inh	TR SRC2 fluor cs	RGS12 GoLoco inh	APE1 inh	RECQ1 helicase	TRb-SRC2 inh
Nc1c(C(=O)Nc2ccccc2F)sc2nc(-c3ccco3)ccc12	-10%	-1%	24%	-6%	5%	8%
CCOc1cc(C(=O)Nc2ccc(NC(=O)c3cc4ccccc4o3)c(OC)c2)cc(OCC)c1OCC	-9%	35µM*[quencher]	.	.	.	-15%
C=CCOC(=O)N[C@H](/C(C(=O)OC)=C(\C)NCc1ccccc1)c1cccc(F)c1	-10%	-2%	0%	2%	2%	0%
Cc1nc(N2CCOCC2)c2c(C(=O)N3CCN(c4ccccc4F)CC3)c(C)oc2n1	-1%	?	.	.	.	-3%
COc1ccc(-c2noc(CSc3nnc(Cc4ccccc4)n3-c3ccccc3)n2)cc1OC	-2%	0.28µM*[quencher]	.	.	.	-23%[53 µM]
CC1C[N+](=C2C=C(N3CCOCC3)CC(C)(C)C2)CC(C)O1 (stereo unspecified)	-1%	-2%	25µM*	0%	i	4%
O=C(N/N=C/c1ccc(Sc2ccccn2)o1)c1cc2ccccc2cc1O	?	32µM*[quencher]	1%	-3%	-23%	?
O=C(Nc1ccc(Cl)cc1)NC1CCCc2ccccc21 (stereo unspecified)	-1%	-3%	4%	-2%	-2%	-16%
COc1ccc(NC(=O)Cn2c3ncccc3c(=O)n2-c2ccc(C)c(C)c2)c(OC)c1	-10%	-3%	.	.	.	-7%
CCOC(=O)c1cc(-c2ccc(/C=C3/C(=O)N(c4ccc(C(=O)O)cc4)N=C3C)o2)ccc1Cl	-1%	.	.	8.4µM*	.	.
COC(=O)CSc1nc2c(c(-c3ccco3)c1C#N)CCCC2	-28%	6%	42%	-8%	35µM*	12%
COc1ccc2nc(NC(=O)c3ccc(-c4cccc([N+](=O)[O-])c4)o3)sc2c1	-6%	-2%	2.2µM*	1%	8%	16%
FC(F)(F)c1cnc(/C=C/Nc2ccccc2Cl)c(Cl)c1	-4%	-4%	3%	5%	-4%	0%
O=[N+]([O-])c1ccc(Nc2nc(N/N=C/c3cccc(F)c3)nc(N3CCCC3)n2)cc1	4%	-1%	9%	?	0%	-1%
CCOP(=O)(OCC)/C(=N/OC(=O)c1ccccc1C)C(N)=O	-1%	-1%	6%	1%	0%	8%
O=C(O)c1cccc(CN2C(=O)c3ccccc3C2=O)c1	-1%	.	.	1%	.	.
COc1cccc(CN2C(=O)C3CCCN3c3ccc(S(=O)(=O)N4CCOCC4)cc32)c1 (stereo unspecified)	-4%	18%	51%	15%	28µM*	30%
COc1ccc(-c2coc3cc(O)ccc3c2=O)cc1	0%	-1%	4%	-4%	0%	-2%
O=C(O)c1cc2cc(Cc3cccnc3)ccc2o1	4%	1%	28µM*!	-2%	-8%	5%
Cc1coc2c(C)c3oc(=O)c(CCC(=O)N[C@@H](C)C(=O)N[C@@H](Cc4ccccc4)C(=O)O)c(C)c3cc12	-6%	.	.	13µM*	.	.
CC(=O)Nc1ccc2nc3c(=O)[nH]c(=O)[nH]c3nc2c1	11µM*	-6%	.	.	.	4%
NC(=O)C1CCN(c2nc(-c3ccc(N4CCCCC4)nc3)cs2)CC1	.	.	.	9%	.	.
Cc1cc(C)n(Cc2ccc(C(=O)N/N=C/c3ccc(-c4ccc([N+](=O)[O-])cc4)o3)o2)n1	16µM*	.	.	2.7µM*	.	.
Cc1c(Br)c(=O)oc2c(Br)c(O)c(O)cc12	7.9µM*	-9%	-13%	3%	i	-6%
O=C(COc1ccccc1[N+](=O)[O-])N/N=C/c1ccc(O)c([N+](=O)[O-])c1	1%	-2%	1%	-6%	0%	5%
SMILES	BLM inh	TR SRC2 fluor cs	RGS12 GoLoco inh	APE1 inh	RECQ1 helicase	TRb-SRC2 inh
CC1(C)C(=O)Nc2ccccc2N1C(=O)CSc1nc(-c2ccccc2)cs1	-26%	32µM*[quencher]	18%	2%	-1%	-8%[53 µM]
O=C(Nc1ccc(F)cc1Cl)c1cnc(N2CCOCC2)c2ccccc12	0%	11µM*[quencher]	.	.	.	-21%
CCCCNC(=O)C1CCCN(S(=O)(=O)CCC)C1 (stereo unspecified)	-4%	-3%	.	.	.	-2%
CCCCC[C@H](O)/C=C/[C@H]1OC(O)C[C@H](O)[C@@H]1C/C=C\CC(=O)O (stereo partly specified)	-1%	0%	3%	-2%	-9%	-12%
Cc1cccc(NC(=O)NCc2ccc3c(c2)cc(C)n3C)c1	-14%	23%	-5%	-9%	-9%	-15%
C/C(=C\C(C)CC(C)CC(C)C)C1CC(=O)OC1=O (stereo unspecified)	.	-4%[201 µM]	.	.	.	1%[201 µM]
COC(=O)C[C@](O)(CCCC(C)(C)O)C(=O)O[C@@H]1C(OC)=CC23CCCN2CCc2cc4c(cc2[C@H]13)OCO4 (stereo partly specified)	.	.	.	-6%	.	.
CN(C)c1ccc(N2CN=C3SCC(=O)N3C2)cc1	1%	?	-1%	-6%	-15%	16µM*
C/C=C/C/C=C\CCCCCCCCOC(C)=O	.	1%[201 µM]	.	.	.	-1%[201 µM]
COc1ccc(C2CC(=O)c3cc(-c4nc(-c5cccc([N+](=O)[O-])c5)cs4)c(=O)n(-c4ccccc4C)c3C2)cc1 (stereo unspecified)	2%	89µM*[quencher]	.	.	.	-16%[53 µM]
O=C(O)c1cc(O)c2c(c1)[C@@H]([C@H]1c3cc(C(=O)O)cc(O)c3C(=O)c3c(O[C@@H]4O[C@H](CO)[C@@H](O)[C@H](O)[C@H]4O)cccc31)c1cccc(OC3O[C@H](CO)[C@@H](O)[C@H](O)[C@H]3O)c1C2=O (stereo partly specified)	.	.	.	0.084µM*	.	.
Cc1ccc(Cl)cc1N1CCN(C(=O)c2cnc(N3CCOCC3)c3ccccc23)CC1	0%	71µM*[quencher]	.	.	.	-15%
Cc1ccc(C2c3c(C)nn(-c4ccc([N+](=O)[O-])cc4)c3N=C3C(=O)Nc4ccccc4N32)cc1 (stereo unspecified)	-6%	-2%	7%	19%	-7%	1%
Cc1ccc2nc(-c3ccc(C)o3)c(Nc3ccc4c(c3)OCCO4)n2c1	-5%	0.0013µM*[quencher]	.	.	.	-15%
CC(=O)OC(C)(C)C1CC=C(C)CC1 (stereo unspecified)	.	3%[201 µM]	.	.	.	0%[201 µM]
COc1ccc2c(c1)C(=O)[C@H](OC(=O)NS(=O)(=O)c1ccc(C)cc1)[C@@H](c1ccc(OC)c(Br)c1)O2	-2%	1%	2%	5%	-4%	8%
Cc1ccccc1C1CC(=O)Oc2cc(O)ccc21 (stereo unspecified)	6%[120 µM]	100µM*[fluorescent]	-11%[88.7 µM]	-15%	i	?
